Measured values: ChEMBL document CHEMBL4513216, “Probing the Open Global Health Chemical Diversity Library for Multistage-Active Starting Points for Next-Generation Antimalarials” (ACS Infect Dis, 2020)
The whole screen tested about 69,000 compounds, of which about 8,600 (12%) showed an effect of 50% or more. The entries come from a sample that favours strong results as a whole.

Each molecule was assayed on Plasmodium berghei (assay: Screen against P. berghei liver stage (PbLuc), transformed with Luciferase, at 10uM). Settings: tested at 10 uM.
Assay type: functional, HepG2

Point of comparison: `Cn1cnc2c1C(COCC1CCOCC1)CN(c1ncccn1)C2` (stereo not drawn), INHIBITION 33.4%. Against it:
- CC(C)NCC1(COc2ccccc2)C[C@@H](O)[C@@H](O)C1 (stereo partly drawn) — higher, 38.3%
- NC(=O)c1ccc(OCC(=O)N2CCCC(n3cccn3)C2)cc1 (stereo not drawn) — lower, -25.9%
- O=C(CCNc1ncccn1)N1CCCC(n2cccn2)C1 (stereo not drawn) — higher, 50.3%
- NC(=O)COc1cccc(C(=O)N2CCCC(n3cccn3)C2)c1 (stereo not drawn) — lower, 20.1%
- NC(=O)c1cccc(OCC(=O)N2CCCC(n3cccn3)C2)c1 (stereo not drawn) — higher, 57.5%
- O=C(CCCNc1ncccn1)N1CCCC(n2cccn2)C1 (stereo not drawn) — lower, 8.48%
- O=C(COCC1CC1)N1CCCC(n2cccn2)C1 (stereo not drawn) — lower, 8.48%
- O=C(COCCc1ccccc1)N1CCCC(n2cccn2)C1 (stereo not drawn) — higher, 61.9%
- O=C(CCNc1ncccn1)N1CCCC(n2ccnc2)C1 (stereo not drawn) — lower, 21.1%
- O=C(COCCc1ccccc1)N1CCCC(n2cncn2)C1 (stereo not drawn) — lower, 7.12%
- Cc1nn(C)c(N(C)C)c1CNC(C)COc1ccc(F)cc1F (stereo not drawn) — lower, -41.6%
- O=S(=O)(NCCC(O)c1ccoc1)c1ccc(Cl)s1 (stereo not drawn) — lower, -5.22%
- COc1cc2nc(C)n(CC(=O)NCCO)c(=O)c2cc1OC — lower, 4.82%
- COc1cc(OC)cc(-c2noc(CC(N)c3ccccc3)n2)c1 (stereo not drawn) — higher, 36.3%
- CN1CCN(Cc2nnc(C3CCN(S(C)(=O)=O)CC3)n2C)CC1 — lower, -14.3%
- CC1CCN(C(=O)NCC(=O)N(C)CC(F)(F)F)C1 (stereo not drawn) — lower, 18.6%
- CN(CC(F)(F)F)C(=O)CNC(=O)N1CCCC(C(F)(F)F)C1 (stereo not drawn) — lower, 18.6%
- CN(CC(F)(F)F)C(=O)CNC(=O)N1CCCC(N(C)C)C1 (stereo not drawn) — higher, 53.3%
- NCC(=O)N1CCCC(c2cncc(Nc3ncccn3)n2)C1 (stereo not drawn) — higher, 51.7%
- c1cnc(Nc2cncc(C3CCCN(c4ncccn4)C3)n2)nc1 (stereo not drawn) — lower, -0.371%
- c1cnc(Nc2cncc(C3CCCN(c4cnccn4)C3)n2)nc1 (stereo not drawn) — lower, -6.3%
- NCC(=O)N1CCCC(c2ccnc(Nc3cnccn3)n2)C1 (stereo not drawn) — lower, 18.9%
- NC(=O)CN1CCCC(c2cncc(Nc3ncccn3)n2)C1 (stereo not drawn) — higher, 59%
- COCC(=O)N1CCCC1c1nccnc1Nc1ncccn1 (stereo not drawn) — lower, 7.05%
- CCC(=O)N1CCCC1c1nccnc1Nc1ncccn1 (stereo not drawn) — higher, 42.6%
- NCC(=O)N1CCCC1c1nccnc1Nc1ncccn1 (stereo not drawn) — higher, 59%
- COc1ccccc1Oc1cncc(C2CCCN(CC(N)=O)C2)n1 (stereo not drawn) — lower, 20.8%
- CCS(=O)(=O)N1CCC2(CCC2NC(=O)c2ccn(C)c2)CC1 (stereo not drawn) — lower, 8.53%
- O=C(c1ccno1)N1CCO[C@@H]2CC(COCc3ccccn3)C[C@H]21 (stereo partly drawn) — lower, 8.6%
- COc1cc(C(=O)N(Cc2cnn(C)c2)C(C)C)ccc1C — lower, 14.1%
- COc1cc(N2CC[C@@H]3O[C@H](C(=O)NCC4CC4)C[C@@H]32)ncn1 — lower, -22.1%
- Cc1cc(Oc2ccccc2F)nc(C2CCCCN2)n1 (stereo not drawn) — lower, 10.9%
- CN(Cc1nnn(CC2CC2)n1)C(=O)c1ccccc1 — lower, 1.74%
- CCn1c(=O)n(CCC(=O)N(C)Cc2ccc(C)o2)c2ccccc21 — lower, 15.4%
- Cc1ccc(CN(C)C(=O)CCn2c(=O)n(C)c3ccccc32)o1 — higher, 49.7%
- CCCn1c(=O)n(CCC(=O)N(C)Cc2ccc(C)o2)c2ccccc21 — higher, 83.2%
- CCN1CCC(NC(=O)NCC(O)c2ccc(Cl)c(F)c2)CC1 (stereo not drawn) — higher, 43.1%
- CC(C)CCN1CCCC12Cc1ccccc1CNC2=O (stereo not drawn) — lower, 14.3%
- Cc1ccc(CN2CCCC23Cc2ccccc2CNC3=O)cc1 (stereo not drawn) — higher, 52.4%
- O=C1Nc2ccccc2CC12CCCN2Cc1ccc(F)cc1 (stereo not drawn) — lower, -38.7%
- Cc1ccc(CCN2CCCC23Cc2ccccc2CNC3=O)cc1 (stereo not drawn) — higher, 54.9%
- O=C1NCc2ccccc2CC12CCCN(CCCc1ccccc1)C2 (stereo not drawn) — lower, 27.5%
- Cc1cc(C)c(CN2CCCC23Cc2ccccc2CNC3=O)c(C)c1 (stereo not drawn) — higher, 68.9%
- CC(C)(C)CN1CCCC12Cc1ccccc1CNC2=O (stereo not drawn) — lower, 32.5%
- O=C1Nc2ccccc2CC12CCCN2Cc1cccnc1 (stereo not drawn) — lower, -2.28%
- O=C1Nc2ccccc2CC12CCCN2Cc1ccccn1 (stereo not drawn) — lower, 27.5%
- O=S(=O)(c1cccnc1)N1C[C@H]2CCC[C@@]2(COc2ccccn2)C1 — higher, 38.5%
- CCn1c(N)nc2cc(C(=O)NCCc3ccncc3)cnc21 — lower, -20%
- Nc1ccc(CC2CCCN(Cc3c[nH]cn3)C2)nn1 (stereo not drawn) — lower, -4.87%
- COc1ccc(CN2CCn3cc(CN4CCCCC4)nc3C2)cc1 — lower, 0.79%
- CC(C)Oc1ccc(C(=O)N2CCCCC2Cn2cccn2)cn1 (stereo not drawn) — lower, -21.645%
- CN(C)c1nc2c(c(=O)[nH]1)CCN(C(=O)c1c[nH]c(=O)c(Cl)c1)C2 — higher, 51.1%
- O=C(c1ccc(=O)[nH]c1)N1CCc2c(nc(-c3cccnc3)[nH]c2=O)C1 — higher, 61.8%
- CN(C)c1nc2c(c(=O)[nH]1)CCN(C(=O)c1cccc3nccnc13)C2 — lower, 6.8%
- Cc1nc(C(C)C)ncc1C(=O)N1CCc2c(nc(N(C)C)[nH]c2=O)C1 — higher, 50.1%
- CN(C)c1nc2c(c(=O)[nH]1)CCN(C(=O)c1ccc(=O)[nH]c1)C2 — lower, 4.1%
- O=C(c1cccnc1)N1CCc2c(nc(N3CCCC3)[nH]c2=O)C1 — higher, 46%
- CN(C)c1nc2c(c(=O)[nH]1)CCN(C(=O)C1CCCO1)C2 (stereo not drawn) — lower, 6.26%
- O=c1[nH]c(-c2cccnc2)nc2c1CCN(S(=O)(=O)N1CCCC1)C2 — lower, 23.6%
- CCCc1ccc(C(=O)N2CCc3c(nc(N(C)C)[nH]c3=O)C2)cc1 — lower, 23.3%
- CCc1onc(C)c1C(=O)N1CCN(c2ncc3c(n2)CCOC3)CC1 — lower, 17.05%
- Cc1n[nH]c(C)c1C1COCCN1C(=O)c1n[nH]c2ccccc12 (stereo not drawn) — lower, -2.25%
- O=c1[nH]nc(CCCN2CCOCC2)n1Cc1cccc(F)c1 — lower, 10.3%
- O=C(CCN1CCCCC1)Nc1c2c(cc3c1CCC3)CCC2 — lower, 18.8%
- Cn1cc(S(=O)(=O)NCC(C)(O)c2ccsc2)cn1 (stereo not drawn) — lower, 16.3%
- Cn1cc(S(=O)(=O)NCCc2ccsc2)cn1 — higher, 70.9%
- Cn1cc(S(=O)(=O)NCc2ccsc2)cn1 — lower, -17.8%
- CNc1nc(C(=O)N2CCCC(COc3ccc(F)cc3)C2)cs1 (stereo not drawn) — higher, 44.9%
- Cn1ccc(C(=O)N2CCC(Cc3cnc4[nH]ccc4c3)C2)n1 (stereo not drawn) — lower, -77.5%
- CCCC(=O)N(C)C(c1cccc(F)c1)c1ccccn1 (stereo not drawn) — lower, 13.6%
- Cc1nnc(NC(=O)CSCc2cc(=O)n3ccccc3n2)s1 — lower, 27.5%
- Cc1ccn2c(=O)cc(CSCC(=O)Nc3nnc(C(C)C)s3)nc2c1 — higher, 52.5%
- Cc1cccn2c(=O)cc(CSCC(=O)Nc3nnc(C(C)C)s3)nc12 — lower, 14.7%
- CC(C)c1nnc(NC(=O)CSCc2cc(=O)n3ccccc3n2)s1 — higher, 38.9%
- Cc1cccc2nc(CSCC(=O)Nc3nnc(C(C)C)s3)cc(=O)n12 — lower, 24.5%
- Cc1ccc2nc(CSCC(=O)Nc3nnc(C(C)C)s3)cc(=O)n2c1 — higher, 50.2%
- c1ncn(CC2CN(CCCOc3ccc4c(c3)OCO4)CCO2)n1 (stereo not drawn) — higher, 36.1%
- O=C(Nc1ccccn1)N(CCO)Cc1ccccc1Br — lower, 10.2%
- Cc1nc(O)c2nnn(C[C@H]3CCCN3C(=O)c3cccs3)c2n1 — lower, 31.6%
- COc1ncccc1CN1CCc2[nH]cnc2C1CCSC (stereo not drawn) — the same, 33.4%
- CSCCC1c2nc[nH]c2CCN1Cc1ccccc1C(F)(F)F (stereo not drawn) — higher, 69.1%
- CSCCC1c2nc[nH]c2CCN1Cc1ccnc2ccccc12 (stereo not drawn) — lower, -9.67%
- CCn1ncnc1CN1CCc2[nH]cnc2C1CCc1ccccc1 (stereo not drawn) — lower, 1.94%
- CSCCC1c2nc[nH]c2CCN1Cc1ccccc1C#N (stereo not drawn) — higher, 40.9%
- O=C(O)C1c2nc[nH]c2CCN1Cc1ccccc1-c1ccccc1 (stereo not drawn) — lower, 12.7%
- CCn1ncnc1CN1CCc2[nH]cnc2C1Cc1ccccc1 (stereo not drawn) — lower, -56.1%
- CSCCC1c2nc[nH]c2CCN1Cc1cc(Cl)ccc1O (stereo not drawn) — higher, 70.6%
- CSCCC1c2nc[nH]c2CCN1Cc1cncn1C (stereo not drawn) — higher, 56.1%
- CCn1cc(NC(=O)C2CCC(=O)N2Cc2ccco2)cn1 (stereo not drawn) — lower, 20.4%
- CCc1noc(C2CC(=O)N(CCN(C)C)C2)n1 (stereo not drawn) — higher, 35.1%
- COc1ccccc1C(=O)N1CCNCC1C(N)=O (stereo not drawn) — lower, 9.2%
- CC(O)(CCc1ccccc1)CNC(=O)c1ccsc1 (stereo not drawn) — higher, 50.2%
- CC(O)(CCc1ccccc1)CNC(=O)c1ccc(F)cc1 (stereo not drawn) — lower, 26.8%
- CSCCC(C)(O)CNC(=O)c1ccsc1 (stereo not drawn) — lower, 8.61%
- Cn1cccc1CN1CCC2(CCCN(C(=O)c3cnccn3)C2)C1 (stereo not drawn) — lower, 2.01%
- CCn1cc(NC(=O)NCCc2ccc3c(c2)OCCO3)cn1 — lower, -27.8%
- CCn1cc(NC(=O)CCc2ccc3c(c2)OCCCO3)cn1 — higher, 55.5%
- CCn1cc(NC(=O)NCc2ccc3c(c2)OCCO3)cn1 — lower, 33%
- CCN(CC)C(=O)c1c(Br)cnn1CC — lower, 29.3%
- COc1c(CNC2CCCOc3ccccc32)c(C(C)C)nn1C (stereo not drawn) — lower, 15.3%
- NC(=O)c1cnc2n1CCN(C(=O)c1ccc(Cn3cccc3)cc1)C2 — lower, 15.5%
- CC(C)NC(=O)[C@@H]1CCO[C@@H]2CCN(c3ncccn3)C[C@@H]21 — lower, 2.41%
- Clc1ccc(C(CNCc2cccnc2)n2cccn2)cc1 (stereo not drawn) — lower, -4.56%
- CC(C)N1CCCC(C(=O)N2CCN(c3nsc4ccccc34)CC2)C1 (stereo not drawn) — higher, 58.5%
- CCN1CC(C(=O)N2CCN(c3nsc4ccccc34)CC2)CCC1=O (stereo not drawn) — higher, 33.9%
- NC(=O)N1CCCC(C(=O)N2CCN(c3nsc4ccccc34)CC2)C1 (stereo not drawn) — higher, 35.8%
- Cc1cc(NC(=O)NCc2ccc(C)s2)no1 — higher, 56.8%
- Cc1cc(CN2CCN(C(=O)NCc3ccc(C)s3)CC2)no1 — lower, 18.6%
- CNS(=O)(=O)c1ccc(CNC(=O)Nc2cc(C)on2)s1 — lower, 24.3%
- CCc1ccc(CNC(=O)Nc2cc(C)on2)s1 — higher, 39.7%
- Cc1cc(NC(=O)NCc2ccc(S(=O)(=O)N3CCCC3)s2)no1 — higher, 68%
- O=S(=O)(NCc1ccc(S(=O)(=O)N2CCCC2)s1)c1ccc(Cl)c(Cl)c1 — higher, 40.6%
